Measurements from PubChem BioAssay (Tox21).
Results filed as inconclusive are left out. Active and inactive are the calls of the source. Unless noted, calls come from the whole dose curve.

Tests used:
[1] = qHTS assay to identify small molecule agonists of the vitamin D receptor (VDR) signaling pathway - cell viability counter screen (AID 743224; active = well fitted curve in the direction sought with a large enough effect in the repeat runs; an effect the other way counts as inactive or inconclusive; note: series mostly up to about 63 µM; % is set by controls: 0 for no effect and ±100 for the full control effect; nearly all actives have a fitted effect of over 50% in size)
In short: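 VDR-bla cells were preincubated 4 h at 37C/5% CO2, then exposed to compounds for 16 h. After the 2 h room-temperature bla FRET read, CellTiter-Glo was added to the same wells and luminescence read after 30 min.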

[2] = qHTS assay to identify small molecule antagonists of the vitamin D receptor (VDR) signaling pathway - cell viability counter screen (AID 743225; active = well fitted curve in the direction sought with a large enough effect in the repeat runs; an effect the other way counts as inactive or inconclusive; note: % is set by controls: 0 for no effect and ±100 for the full control effect; nearly all actives have a fitted effect of over 50% in size)
In short: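 Parallel cytotoxicity test: VDR-UAS-bla HEK 293T, 3 nM (final) 1-alpha,25-dihydroxyvitamin D3 with test compound, 16 h, 37C. Endpoint is CellTiter-Glo luminescence in the same wells.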

[3] = qHTS assay to identify small molecule agonists of the NFkB signaling pathway (AID 1159509; active = well fitted curve in the direction sought with a large enough effect in the signal ratio in the repeat runs, not every such curve was filed as active; the % refers to the signal ratio; note: series mostly up to about 61 µM; % is set by controls: 0 for no effect and ±100 for the full control effect)
In short: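 NFkB-bla ME-180 cells carry a beta-lactamase reporter under an NF-kB response element. They were plated overnight, then exposed to compounds for 5 h at 37 C. Read-out is LiveBLAzer FRET after 1.5 hr at room temperature (405 nm excitation; 460/530 nm emission).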

[4] = qHTS assay to identify small molecule agonists of the NFkB signaling pathway - cell viability counter screen (AID 1159515); note: series mostly up to about 61 µM; % is set by controls: 0 for no effect and ±100 for the full control effect; nearly all actives have a fitted effect of over 55% in size
In short: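 NFkB-bla ME-180 cells, 2,000/well, were plated overnight at 37 C, 5% CO2, then exposed to compounds in DMSO for 5 hr. After the bla FRET read, CellTiter-Glo was added to the same wells; luminescence was read after 30 min at room temperature.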

[5] = qHTS assay to identify small molecule agonists of the endoplasmic reticulum stress response signaling pathway (AID 1159516; active = well fitted activation curve with a large enough effect in the signal ratio in the repeat runs, not every such curve was filed as active; the % refers to the signal ratio; note: % is set by controls: 0 for no effect and ±100 for the full control effect)
In short: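 CellSensor ESRE-bla HeLa cells, carrying a beta-lactamase reporter driven by the ER stress response element, were plated overnight and exposed to compounds for 5 hr at 37 C. Reporter activity was read as FRET substrate fluorescence after 2 hr at room temperature.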

[6] = qHTS assay to identify small molecule agonists of the endoplasmic reticulum stress response signaling pathway - cell viability counter screen (AID 1159517); note: series mostly up to about 61 µM; % is set by controls: 0 for no effect and ±100 for the full control effect; nearly all actives have a fitted effect of over 50% in size
In short: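 ESRE-bla HeLa cells, 1,500 per well, seeded overnight then treated with compounds for 5 hr at 37 C. After the beta-lactamase read, viability in the same wells is measured by CellTiter-Glo luminescence after 30 min at room temperature.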

[7] = qHTS assay to identify small molecule antagonists of the retinoid-related orphan receptor gamma (ROR-gamma) signaling pathway - cell viability counter screen (AID 1159520; active = well fitted curve in the direction sought with a large enough effect in the repeat runs; an effect the other way counts as inactive or inconclusive; note: % is set by controls: 0 for no effect and ±100 for the full control effect; nearly all actives have a fitted effect of over 50% in size)
In short: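 Tet-on ROR gamma CHO cells were given compounds for 2 hr, then doxycycline hyclate at 1 uM final, and incubated 16 hr at 37 C. Viability was measured as ATP content by CellTiter-Glo luminescence.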

[8] = molecular target: Nuclear receptor ROR-gamma (Homo sapiens) (UniProt P51449); test: qHTS assay to identify small molecule antagonists of the retinoid-related orphan receptor gamma (ROR-gamma) signaling pathway (AID 1159521; active = well fitted curve in the direction sought with a large enough effect in the repeat runs; an effect the other way counts as inactive or inconclusive)
In short: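 Decreased RORE-driven luciferase luminescence indicates antagonism. Tet-on RORγ CHO cells received compound, then 1 uM final doxycycline 2 h later; signal read after 16 h incubation.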

[9] = qHTS assay to identify small molecule agonists of the AP-1 signaling pathway - cell viability counter screen (AID 1159525); note: nearly all actives have a fitted effect of over 55% in size
In short: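 AP-1-bla ME-180 cells in Opti-MEM with 0.5% dialyzed FBS, compound exposure 5 h at 37 C in 15-point titration. Viability read in the same wells as ATP content by CellTiter-Glo luminescence, normalised to tetra-n-octylammonium bromide and DMSO controls.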

[10] = qHTS assay to identify small molecule agonists of the AP-1 signaling pathway (AID 1159526); note: % is set by controls: 0 for no effect and ±100 for the full control effect

CCN(Cc1cccc(S(=O)(=O)O)c1)c1ccccc1
inactive: outcome [1] | outcome [2] | outcome [3] | outcome [4] | outcome [5] | outcome [6] | outcome [7] | outcome [8] | outcome [9] | outcome [10]

O=S(=O)(O)c1cc(O)ccc1O
inactive: outcome [2] | outcome [3] | outcome [4] | outcome [5] | outcome [6] | outcome [7] | outcome [8] | outcome [9] | outcome [10]

CC(Cl)COP(=O)(OCC(C)Cl)OCC(C)Cl (stereo not drawn)
inactive: outcome [2] | outcome [3] | outcome [4] | outcome [5] | outcome [6] | outcome [7] | outcome [8] | outcome [9] | outcome [10]

Cc1nc2ccccc2c(=O)o1
inactive: outcome [2] | outcome [3] | outcome [4] | outcome [5] | outcome [6] | outcome [7] | outcome [8] | outcome [9] | outcome [10]

CCCCC(CC)C(=O)OC(C)C (stereo not drawn)
inactive: outcome [1] | outcome [3] | outcome [4] | outcome [5] | outcome [6] | outcome [7] | outcome [9] | outcome [10]

Cc1ccccc1C(=O)N1CC/C(=N\OS(=O)(=O)O)c2ccc(Cl)cc21
inactive: outcome [2] | outcome [3] | outcome [4] | outcome [5] | outcome [6] | outcome [7] | outcome [8] | outcome [9] | outcome [10]

C=CCOc1cc(Cl)ccc1C(=O)NCCN(CC)CC
inactive: outcome [1] | outcome [2] | outcome [3] | outcome [4] | outcome [5] | outcome [6] | outcome [7] | outcome [9] | outcome [10]

CC(=O)OCCCc1ccccc1
inactive: outcome [2] | outcome [3] | outcome [4] | outcome [5] | outcome [6] | outcome [7] | outcome [8] | outcome [9] | outcome [10]

Cn1c(=O)c2c(ncn2CC2OCCO2)n(C)c1=O
inactive: outcome [2] | outcome [3] | outcome [4] | outcome [5] | outcome [6] | outcome [7] | outcome [8] | outcome [9] | outcome [10]

CC(=O)N1CCN(c2ccc(O)cc2)CC1
inactive: outcome [2] | outcome [3] | outcome [4] | outcome [5] | outcome [6] | outcome [7] | outcome [8] | outcome [9] | outcome [10]

CCCCCCCCCCCCCCCCI
inactive: outcome [2] | outcome [3] | outcome [4] | outcome [5] | outcome [6] | activity, negative = cytotoxicity [7] -0.188% [at 19 µM] | activity change, negative = inhibition [8] 2.8% [at 19 µM] | viability change, negative = cytotoxic [9] -11.4% [at 15.8 µM] | activation [10] -9.43% [at 15.8 µM]

O=C(O)c1ccccc1C(=O)Nc1ccc(S(=O)(=O)Nc2nccs2)cc1
inactive: outcome [1] | outcome [2] | outcome [3] | outcome [4] | outcome [5] | outcome [6] | outcome [7] | outcome [9] | outcome [10]

O=c1cc(O)c(Cl)c[nH]1
inactive: outcome [2] | outcome [3] | outcome [4] | outcome [5] | outcome [6] | outcome [7] | outcome [8] | outcome [9] | outcome [10]

Cc1nc(C)nc(N2C[C@@H](C)N(c3ccnc([C@@H](C)O)n3)[C@@H](C)C2)n1
inactive: outcome [2] | outcome [3] | outcome [4] | outcome [5] | outcome [6] | outcome [7] | outcome [8] | outcome [9] | outcome [10]

C[C@H]1O[C@H](O[C@H]2[C@H](O)[C@@H](O)[C@@H](O[C@H]3[C@H](O)[C@@H](O)[C@H](O)O[C@@H]3CO)O[C@@H]2CO)[C@H](O)[C@@H](O)[C@@H]1N[C@H]1C=C(CO)[C@@H](O)[C@H](O)[C@H]1O
inactive: outcome [1] | outcome [2] | outcome [3] | outcome [4] | outcome [5] | outcome [6] | outcome [7] | outcome [9] | outcome [10]

COC(/C=C(\C)CCC=C(C)C)OC
inactive: outcome [2] | outcome [3] | outcome [4] | outcome [5] | outcome [6] | outcome [7] | outcome [8] | outcome [9] | outcome [10]

CC(C)SCc1ccco1
inactive: outcome [1] | outcome [2] | outcome [3] | outcome [4] | outcome [5] | outcome [6] | outcome [7] | outcome [9] | outcome [10]

NS(=O)(=O)c1cc2c(cc1Cl)NC(C(Cl)Cl)NS2(=O)=O (stereo not drawn)
inactive: outcome [1] | outcome [2] | outcome [3] | outcome [4] | outcome [5] | outcome [6] | outcome [7] | outcome [9] | outcome [10]

CCOC(=O)C(=O)c1csc(NC=O)n1
inactive: outcome [1] | outcome [2] | outcome [3] | outcome [4] | outcome [5] | outcome [6] | outcome [7] | outcome [9] | outcome [10]

CCC(=O)OCCC(C)CCC=C(C)C (stereo not drawn)
inactive: outcome [2] | outcome [3] | outcome [4] | outcome [5] | outcome [6] | outcome [7] | outcome [8] | outcome [9] | outcome [10]

CCC(C)(CCC(C)C)C(=O)[O-].CCC(C)(CCC(C)C)C(=O)[O-].[Zn+2] (stereo not drawn)
inactive: outcome [1] | outcome [2] | outcome [3] | outcome [4] | outcome [5] | outcome [6] | outcome [7] | outcome [9] | outcome [10]

CCCCCCCCCCCCC1CO1 (stereo not drawn)
inactive: outcome [2] | outcome [3] | outcome [4] | outcome [5] | outcome [6] | outcome [7] | outcome [8] | outcome [9] | outcome [10]

CO/N=C(/C(=O)N[C@@H]1C(=O)N2C(C(=O)O)=C(Cn3nnc(C)n3)CS[C@H]12)c1csc(N)n1
inactive: outcome [2] | outcome [3] | outcome [4] | outcome [5] | outcome [6] | outcome [7] | outcome [8] | outcome [9] | outcome [10]

COC(OC)C(C)c1ccccc1 (stereo not drawn)
inactive: outcome [2] | outcome [3] | outcome [4] | outcome [5] | outcome [6] | outcome [7] | outcome [8] | outcome [9] | outcome [10]

NC(=O)NNC(N)=O
inactive: outcome [2] | outcome [3] | outcome [4] | outcome [5] | outcome [6] | outcome [7] | outcome [8] | outcome [9] | outcome [10]

NC(=O)NC(=O)Cc1ccccc1
inactive: outcome [2] | outcome [3] | outcome [4] | outcome [5] | outcome [6] | outcome [7] | outcome [8] | outcome [9] | outcome [10]

CC(C)c1ccccc1O
inactive: outcome [2] | outcome [3] | outcome [4] | outcome [5] | outcome [6] | outcome [7] | outcome [8] | outcome [9] | outcome [10]
